Source: PubChem BioAssay (NCATS)
Results filed as inconclusive are left out. A number with no mark means an inactive call. Calls come from the whole dose curve; as a rule, active = well fitted activation curve with a large enough effect; inconclusive = small, poorly fitted or top-dose-only effect; inactive = flat fitted curve, though single readings scatter. Where a SMILES comes first, the peptide text is derived from it.

Assay: Primary redox qHTS assay for identification of artifact compounds. (AID 1845223);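 note: 0% = DMSO and 100% = reference compound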
Settings: Amplex Red/HRP redox cycling with DTT, fluorescence; series mostly up to 53.8 µM; redox activity (% of DA3003): at the top concentration
In short: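 Amplex Red (25 uM) and HRP (250 mU/mL) in HBSS, with compounds for 15 min, then 250 uM DTT for 30 min, room temperature, dark. Fluorescence 525/598 nm read; normalized to DMSO and 10 uM DA3003; Hill fit.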
With CCC(NC(=O)CC(NC(=O)C(CO)NC(=O)C(CC)NC(=O)c1ccc[nH]1)c1ccccc1)C(=O)O (centres undefined) the “redox activity (% of DA3003)” value was -16.9% [at 25.6 µM]. In the case of Cn1ccnc1CCOC(c1cc2nccc(C(=O)O)c2[nH]1)c1ccccc1Cl (centres undefined), the “redox activity (% of DA3003)” value is reported as 14.7%. For Cc1nc2c(-c3cnc(N)nc3)nc(N3CCOCC3)nc2n1C(C)C, the “redox activity (% of DA3003)” value was -9.76%. In the case of CC(=O)[C@@H]1CC[C@]2(C(=O)O)CC[C@]3(C)C(CCC4[C@@]5(C)CC[C@H](O)C(C)(C)C5CC[C@]43C)C12 (some centres undefined), the “redox activity (% of DA3003)” value is reported as -2.66% [at 25.6 µM]. For CCOc1c2c(c(OCC)c3ccccc13)C(=O)N(c1ccc(CC(=O)NS(=O)(=O)c3ccccc3)cc1)C2, the “redox activity (% of DA3003)” value was -0.704%. For CC1C/C=C/C=C\CCCCC(O)C/C=C/C(=O)O1 (centres undefined), the “redox activity (% of DA3003)” value was -2.15%. With O=C1NC(=Nc2ccccc2F)S/C1=C\c1ccc(C(=O)O)cc1 the “redox activity (% of DA3003)” value was -3.81%. For C=C1CCC2C(C)(C(=O)O)CC(O)CC2(C)C1CC/C(C)=C/C(=O)O (centres undefined), the “redox activity (% of DA3003)” value was 0.124%. For COc1ccc(C2=CC(=O)OC2Cc2ccc(O)cc2)c(O)c1 (centres undefined), the “redox activity (% of DA3003)” value was 0.321%. With CCCC1=CC2=C(CO1)C(=O)C(C)(OC(=O)c1c(C)cc(OC)cc1O)C(O)C2 (centres undefined) the “redox activity (% of DA3003)” value was -2.68% [at 25.6 µM]. For CC1(C)OC(=O)C(OCC2CC2)=C1c1ccc(S(C)(=O)=O)cc1, the “redox activity (% of DA3003)” value was -0.681%. For C=C1C(=O)OC2/C=C(\C)CC/C=C(\C(=O)O)CC/C=C(\C)CCC12 (centres undefined), the “redox activity (% of DA3003)” value was -0.589%. For CC(C)C(C#N)O[C@@H]1O[C@H](CO[C@@H]2OC[C@](O)(CO)[C@H]2O)[C@@H](O)[C@H](O)[C@H]1O (some centres undefined), the “redox activity (% of DA3003)” value was -17.4%. For CC(C)=CC/C=C(/C)[C@H]1CC[C@]2(C)[C@@H]1[C@H](O)CC1[C@@]3(C)CC[C@H](O)C(C)(C)[C@@H]3[C@@H](O[C@@H]3O[C@H](CO)[C@@H](O)[C@H](O)[C@H]3O[C@@H]3O[C@@H](C)[C@H](O)[C@@H](O)[C@H]3O)C[C@]12C (some centres undefined), the “redox activity (% of DA3003)” value was -0.963% [at 25.6 µM]. With COc1cc(/C=C/C(=O)OC2CC(C)=C(C(=O)O)/C2=C/CO[C@@H]2O[C@H](CO)[C@@H](O)[C@H](O)[C@H]2O)ccc1O (some centres undefined) the “redox activity (% of DA3003)” value was 7.41% [at 25.6 µM]. With CC(=O)OC[C@]1(O)[C@H]2[C@H](OC(=O)CC(C)C)OC=C(CO[C@@H]3O[C@H](CO)[C@@H](O)[C@H](O)[C@H]3O)[C@H]2C[C@@H]1O the “redox activity (% of DA3003)” value was -8.6% [at 25.6 µM]. C/C=C(\C)C(=O)O[C@H]1[C@H](O)[C@]2(COC(C)=O)[C@H](O)C[C@]3(C)C(=CCC4[C@@]5(C)CC[C@H](O[C@@H]6O[C@H](C(=O)O)[C@@H](O[C@@H]7O[C@H](CO)[C@@H](O)[C@H](O)[C@H]7O)[C@H](O)[C@H]6O[C@@H]6O[C@H](CO)[C@@H](O)[C@H](O)[C@H]6O)[C@](C)(CO)C5CC[C@]43C)[C@@H]2CC1(C)C (some centres undefined) gave a redox activity (% of DA3003) of 2.47% [at 11.5 µM]. In the case of CN1CC[C@@H](NC(=O)Nc2ccc(C#N)cc2)C[C@@H]1c1nc2ccccc2[nH]1, the “redox activity (% of DA3003)” value is reported as -3.12%. In the case of O=C(CCO[C@@H]1O[C@H](CO)[C@@H](O)[C@H](O)[C@H]1O)c1ccc(O)cc1, the “redox activity (% of DA3003)” value is reported as -0.131%. In the case of COC(=O)[C@@]1(O)C=CC[C@@H]2[C@@]3(C)C[C@@H](c4ccoc4)OC(=O)[C@H]3CC[C@]21C, the “redox activity (% of DA3003)” value is reported as 2.63%. In the case of CN1C(=O)c2ccccc2-n2c(nc3ccccc3c2=O)[C@@]12O[C@H]2c1ccccc1, the “redox activity (% of DA3003)” value is reported as 0%. For C[C@@H]1CC[C@H]2C(C)(C)[C@H](O)[C@H](O)C[C@]2(C)[C@@]12Cc1c(O)cc3c(c1O2)CNC3=O, the “redox activity (% of DA3003)” value was 6.65%. For C[C@H](NCc1ccc(OCc2ccccc2F)cc1)C(N)=O, the “redox activity (% of DA3003)” value was -5.55%. With COc1cc([C@H]2OC[C@]3(OC(C)=O)[C@@H](c4ccc(O[C@@H]5O[C@H](CO)[C@@H](O)[C@H](O)[C@H]5O)c(OC)c4)OC[C@H]23)ccc1O the “redox activity (% of DA3003)” value was -0.0796% [at 25.6 µM]. In the case of CC(NCc1ccc(OCc2cccc(F)c2)cc1)C(N)=O (centres undefined), the “redox activity (% of DA3003)” value is reported as -1.62%. With CC(=O)N[C@H]1CCN(c2ccc(C3=NOC(CN[S+](=O)([O-])C(C)C)C3)cc2F)C1 (some centres undefined) the “redox activity (% of DA3003)” value was 12.2%. With CC(C)(O)C1CC=C(C(=O)OCC2OC(Oc3c(O)cc(C(=O)O)cc3O)C(O)C(O)C2O)CC1 (centres undefined) the “redox activity (% of DA3003)” value was -2.22% [at 25.6 µM]. For C=C1CC2C3(C)C(OC(C)=O)CC(=O)OC(C)(C)C3C(O)C(OC(C)=O)C2(C)C2C(=O)OC(C)C(=O)C12C (centres undefined), the “redox activity (% of DA3003)” value was 6.85% [at 25.6 µM]. CC[C@H](/C=C/[C@@H](C)[C@H]1CC[C@H]2[C@@H]3CC=C4C[C@@H](O)CC[C@]4(C)[C@H]3CC[C@]12C)C(C)C showed a redox activity (% of DA3003) of -0.124% [at 6.41 µM]. In the case of COc1ccccc1[C@@H]1C2=C(CC(C)(C)CC2=O)Nc2n[nH]c(C(F)(F)F)c21, the “redox activity (% of DA3003)” value is reported as 3.09%. For COC(=O)[C@H](OC(C)=O)[C@H]1C(C)(C)C(=O)[C@H]2CC3=C4CC(=O)O[C@@H](c5ccoc5)[C@]4(C)CCC3[C@@]1(C)C2=O (some centres undefined), the “redox activity (% of DA3003)” value was 18.2% [at 25.6 µM]. C[C@@H](O)[C@H](N)C(=O)N1CCC[C@H]1C(=O)N1CCC[C@H]1C(=O)N[C@H](C(N)=O)[C@@H](C)O (H-TPPT-NH2) gave a redox activity (% of DA3003) of 17.6% [at 11.5 µM]. In the case of Cc1nnc(C(C)C)n1C1CC2CCC(C1)N2CCC(NC(=O)C1CCC(F)(F)CC1)c1ccccc1 (centres undefined), the “redox activity (% of DA3003)” value is reported as 11.6%. In the case of C=CCc1ccc(O[C@@H]2O[C@H](CO[C@@H]3O[C@@H](C)[C@H](O)[C@@H](O)[C@H]3O)[C@@H](O)[C@H](O)[C@H]2O)cc1, the “redox activity (% of DA3003)” value is reported as -10.8% [at 25.6 µM]. With CC(C)C1(O[C@@H]2O[C@H](CO)[C@@H](O)[C@H](O)[C@H]2O)CC=C(CO)CC1 (some centres undefined) the “redox activity (% of DA3003)” value was -5.56%. With Cc1cn2c(N)c(Cl)cc(C(=O)NCC3CCN(CC(C)C)CC3)c2n1 the “redox activity (% of DA3003)” value was -1.56%. With CC1=CC(=O)C2C(C)(C)CCCC2(C)C12CCC1(COC(=O)C1)O2 (centres undefined) the “redox activity (% of DA3003)” value was -11.2%. For CC1=C2C3OC(=O)C(C)C3(O)CCC2(C)CCC1=O (centres undefined), the “redox activity (% of DA3003)” value was -7.39%. In the case of C=C(C(=O)OC)C1CCC2(C)C(O[C@@H]3O[C@H](CO)[C@@H](O)[C@H](O)[C@H]3O)CC(=O)C(C)C2C1O (some centres undefined), the “redox activity (% of DA3003)” value is reported as -2.95% [at 25.6 µM].
